Measurements published in PubChem BioAssay AID720514 (Broad Institute, 2013).
About 300 (14%) of roughly 2,100 compounds were called active. Roughly 2% stayed inconclusive and do not appear here. Not all results are given here. Potency and affinity values are given separately. A number with no mark means an inactive call.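 Rule for the calls: active = every replicate test run called active, with the signal falling and half-maximal concentration within twice the top valid dose; inconclusive = the replicate test runs disagree in their calls; inactive = every test run inactive, including effects in the opposite direction.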

Assay: inhibitors of PGC1a acetylation in cells, dose response, cell-based, cherry-picked samples (AID 720514);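 note: 0% = neutral control wells and -100% = positive control wells; actives lower the acetylation signal so they count as inhibitors of PGC1a acetylation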
Settings: U2OS PGC1a acetylation, AlphaLISA, overnight; series mostly up to 19.5 µM; activity change, negative = inhibition: at the top concentration

SMILES | activity change, negative = inhibition
O=C(c1ccc(F)cc1)N1CC(=O)N2[C@H](CO)[C@@H](c3ccc(C#CCC4CCCC4)cc3)[C@@H]2C1 | 14.4% [at 21 µM]
CC(C)CC#Cc1ccc([C@@H]2[C@H](CO)N3CCCCN(S(=O)(=O)Cc4ccccc4)C[C@@H]23)cc1 | 35.4% [at 5 µM]
Cc1cccc(OC2(c3ccccc3)OC(=O)c3ccccc32)c1C (stereo not drawn) | 90.7%
O=C(COc1cccnc1[N+](=O)[O-])NCCc1ccc(Cl)cc1 | 38.7%
COc1cccc(-c2ccc(C3[C@@H]4CN(S(=O)(=O)c5cccc(OC)c5)C[C@H]3N4)cc2)c1 (stereo partly drawn) | 64.4%
COc1ccccc1-c1ccc(C2[C@@H]3CN(Cc4cccc(F)c4)C[C@H]2N3)cc1 (stereo partly drawn) | 55.2%
N#Cc1ccccc1S(=O)(=O)N1CCN(Cc2cc3c(cc2Br)OCCO3)CC1 | 120%
CC(C)(C)c1ccc(NC(=O)N2CCCN(c3ccc([N+](=O)[O-])cn3)CC2)cc1 | 187%
Cc1ccc(O)c(C(=O)c2cnc3c(c2)CN(CCC(C)C)C(=O)N3)c1 | 53.6%
COc1ccc(Cc2nc(-c3ccc(NC(=O)c4cccnc4)cc3)no2)cc1 | 207%
C=CCn1c(=NC(=O)c2ccc(S(=O)(=O)N3CCCC3)cc2)sc2cc(NC(C)=O)ccc21 | 44.8%
CCOCCn1c(CN(Cc2ccccc2)Cc2ccccc2)nc2c1c(=O)[nH]c(=O)n2C | 53.2%
N#Cc1ccc(Oc2cccnc2)cc1C#N | 106%
COc1ccc(NC(=O)C(=O)NCCC2CCCCN2S(=O)(=O)c2cccs2)cc1 (stereo not drawn) | 27.4%
COc1ccccc1-c1ccc2c(c1)C(C)(Cc1ccc(OC(F)(F)F)cc1)C(=O)N2 (stereo not drawn) | 41.4%
O=C1Nc2cc(S(=O)(=O)N3CCCC3)ccc2N2CCCC12 (stereo not drawn) | 63.7%
Cc1cc(N2CCC(C(N)=O)CC2)nc(-c2ccccc2)n1 | 43.1%
CCOC(=O)CC(S(=O)(=O)c1ccccc1)S(=O)(=O)c1ccccc1 | 105%
CCOC(=O)C1=C[C@@H](C(C)C)N(S(=O)(=O)c2ccc(C)cc2)[C@H]1c1ccc(C(F)(F)F)cc1 | 111%
COc1ccc(C(C)(O)c2nc(-c3ccc(S(C)(=O)=O)cc3)cs2)cc1 (stereo not drawn) | 112%
COc1ccc(CNc2ccc(-c3ccc(OC)cc3)nn2)cc1 | 105%
COc1ccc(CCNCc2ccc(-c3ccccc3)cc2)cc1OC | 36.3%
O=C1C=C(c2cc3ccccc3s2)CCC1 | 155%
O=C(c1cccs1)N1CCN(c2nnc(-c3ccccc3)c3ccccc23)CC1 | 84.9%

SMILES | activity change, negative = inhibition
N=c1n(CCN2CCCC2)c2ccccc2n1CC(O)c1ccc(Cl)c(Cl)c1 (stereo not drawn) | 54.5%
O=C(c1ccco1)N1CCN(c2nnc(-c3ccccc3)c3ccccc23)CC1 | 55.7%
Cc1cccc2cc(CN(Cc3ccc(F)cc3)Cc3nnnn3C3CCCC3)c(=O)[nH]c12 | 39.1%
Oc1ccc(C[C@@H]2CNCCN2CCC23CC4CC(CC(C4)C2)C3)cc1 | 47.7% [at 10 µM]
CCOC(=O)C1(Cc2ccccc2)CCN(Cc2cccc(OC)c2O)CC1 | 118%
CCn1nc(C)c(CN2CCc3c([nH]c4ccccc34)C2C(C)(C)C)c1C (stereo not drawn) | 81.8%
Cc1cc(C)c2c(-n3cccc3)c(C(=O)NNS(=O)(=O)c3ccccc3)sc2n1 | 99.1%
Cc1cccc(S(=O)(=O)N(C)C[C@@H]2OCc3cn(nn3)CCCC(=O)N([C@H](C)CO)C[C@H]2C)c1 | 7.15%
C[C@H]1CN([C@@H](C)CO)C(=O)CCCn2cc(nn2)CO[C@H]1CN(C)S(=O)(=O)c1ccc(Cl)cc1 | 24.9% [at 21 µM]
CC(=O)CCS(=O)(=O)c1ccc(C)c(C)c1 | 117%
O=C(C[C@@H]1C[C@@H]2c3cc(NC(=O)Nc4ccccc4F)ccc3O[C@@H]2[C@@H](CO)O1)NCc1ccc(Oc2ccccc2)cc1 | 31.4%
COC(=O)C[C@@H]1C[C@H]2c3cc(NC(=O)Nc4ccc(C(F)(F)F)cc4)ccc3O[C@H]2[C@H](CO)O1 | 90.3%
COc1ccc(CCNC(=O)COc2ccc(S(=O)(=O)N3CCCC3)cc2)cc1 | 40.7%
COc1ccc(CC(CC(=O)O)C(=O)Nc2ccc(OC)cc2)cc1 (stereo not drawn) | 32.5%
CCn1c(SC/C=C/c2ccccc2)nnc1-c1cccs1 | 41.8%
CC(=O)c1c(-c2ccccc2)[nH]c2ccccc12 | 30.8%
CC(=O)c1ccc(N2CCN(C(=O)C(=O)c3c(C)[nH]c4ccccc34)CC2)cc1 | 209% [at 5 µM]
O=C(Nc1cccc(S(=O)(=O)N2CCOCC2)c1)c1ccco1 | 48.2% [at 10 µM]
O=C(Nc1ccc2c(c1)OCO2)C1CCN(c2ccc(S(=O)(=O)N3CCOCC3)cc2)CC1 | 43% [at 10 µM]
O=C(CC1SC(=NCc2ccccc2)NC1=O)Nc1ccccc1 (stereo not drawn) | 150% [at 10 µM]
O=C(CC1CC1)N[C@@H]1CC[C@H](CCNS(=O)(=O)c2ccc(Cl)cc2)O[C@H]1CO | 46%
COC(=O)CSc1nc(-c2ccccc2)cc(-c2ccco2)c1C#N | 54.5%
COc1cc(Cn2c(N)c(C#N)c3nc4ccccc4nc32)cc(OC)c1 | -2.36%
CCC(C)(C)n1nnnc1CN(Cc1ccc(Cl)cc1)Cc1ccco1 | 142%
